In PubChem BioAssay (EPA / NIEHS) one finds outcome and AC50 data, which are given here for 40 molecules.

The structures appear in SMILES notation. Activity calls are given as the source filed them. Rule for the calls: active = hit-call score of the fitted dose curve at least 0.9, where 1 is the maximum; inactive = score below 0.9.

Read-out in the test: Potassium channel subfamily K member 1 (KCNK1), KCNK1 (gene 3775)
The experiment in a line: LTEA_HepaRG_KCNK1: Life Technologies and Expression Analysis (LTEA) Assay for Potassium channel subfamily K member 1 (KCNK1) using HepaRG (AID 2283511). The conditions noted are these: mRNA level, 48 h; actives raise or lower the signal. As for the experimental part: LTEA_HepaRG is a cell based, multiplexed-readout assay that uses HepaRG, a human liver cell line, with measurements taken at 48 hours after chemical dosing on a 96-well plate.LTEA_HepaRG_KCNK1 is one of 102 assay component(s) measured in the LTEA HepaRG cell culture assay. It is a marker of Hyperplasia.Data from the assay component LTEA_HepaRG_KCNK1 was analyzed into 1 endpoint. This assay endpoint, LTEA_HepaRG_KCNK1, was analyzed with bidirectional fitting relative to DMSO as the negative control and baseline of activity. Using a type of inducible reporter, measures of mRNA induction for gain or loss-of-signal activity can be used to understand regulation of transcription factor activity. To generalize the intended target to other relatable targets, this assay endpoint is annotated to the ion channel intended target family, where the subfamily is potassium channel.
A total of 1060 chemcials from the ToxCast library were tested in eight-point concentration-response experiments. Cell culture and cytotoxicity assays were conducted at Thermo Fisher Scientific's Custom Services facility (Madison, WI). A single lot of human HepaRG cells (Thermo Fisher Scientific, Frederick, MD) was used for the cell culture experiments. 96-well format collagen type I coated plates of human HepaRG cells were prepared using established methods. Briefly, cryopreserved HepaRG cells were thawed, plated at a density of approximately 100,000 cells/well in HepaRG Thaw, Plate, and General Purpose media (HPRG770, Thermo Fisher Scientific), and incubated for 48 hours. 0.5% DMSO was selected as vehicle control to balance the requisite need of DMSO in HepaRG cultures to maintain differentiation (for example, baseline metabolism, proportions of hepatocytes vs. cholangiocytes), while enabling further hepatic receptor pathway activation (for example, PXR and CAR) in response to chemical exposure. 48 hours after plating, the culture medium was replaced with HepaRG Serum-Free Incudtion Media. Cells were exposed to each test chemical in duplicate and maintained in CO2 incubators for another 48 hours. Chemical plates were thawed to room temperature and 200x concentrations of treatment groups were prepared. 8-point conentration-reponse curves were made with the highest exposure at 100 uM, followed by half-log dilutions, all in 0.5% DMSO. Each test plate contained variouse controls, induction positive controls (1mM phenobarbital), cytotoxicity positive controls ([…] aflatoxin B1), vehicle controls (0.5% DMSO), and total lysis controls (0.5% DMSO). Cell morphology images were taken using an Essen IncuCyte FLR automated microscope, with six 96-well plates imaged in about 24 minutes. Images were captured and exported and JPEG files. Spent culture media was transfered to black-well plates for the LDH assay, and remaining media was sorted at -80 C for later use. Cells were treated with RLT buffer and frozen until shipped for gene expression analysis. Total RNA was isolated from the cell suspension in 75 uL of Buffer RLT (Qiagen, Germantown, MD 20874) by Quintiles/Expression Analysis (Durham, NC) using a custom isolation procedure. Total RNA from each plate well was transferred to a preamplification plate. Fluidigm's 96.96 Dynamic ArrayTM (Fluidigm, Amsterdam, the Netherlands) technology was used for gene expression analyses by quantitative reverse transcription polymerase chain reaction (qRT-PCR, performed by Quintiles/Expression Analysis, Durham, NC)89. Standard TaqManTM Assays (Applied Biosystems/ThermoFisher Scientific, Foster City, CA) were used to assess the expression of 93 genes selected based on their selectivity and sensitivity to important hepatic receptors known to be modulated by environmental chemicals; importance in human hepatocyte functionality; and hepatotoxicity. […]
For `C1CC2OC2CC1C1CO1` (stereo not given), the result was inactive. For `CCC(C)c1cc([N+](=O)[O-])cc([N+](=O)[O-])c1O` (stereo not given), the AC50 (commonly the midpoint of the concentration-response curve, whichever way the signal moves) is 27.5 µM (active).

As to `ClC1=C(Cl)[C@]2(Cl)[C@@H]3[C@@H](Cl)[C@H]4O[C@H]4[C@@H]3C1(Cl)C2(Cl)Cl`, the call was inactive. For `O=NN(c1ccccc1)c1ccccc1`, the call was inactive. For `O=C(NC(=O)c1c(F)cccc1F)Nc1cc(Cl)c(OC(F)(F)C(F)F)c(Cl)c1`, the call was inactive. Same read-out and setting: in the case of `CCOC(=O)C(O)(c1ccc(Cl)cc1)c1ccc(Cl)cc1` it was “inactive”. Take `Oc1ccc(Cl)cc1Cl`: the result was inactive. As to `Cc1cc(O)ccc1Cl`, the molecule was called inactive. On to `Oc1ccc(C(c2ccc(O)cc2)(C(F)(F)F)C(F)(F)F)cc1`, for which the result was inactive. As to `Nc1ccc(-c2ccc(N)cc2)cc1`, the result was inactive.

In the case of `CC(C)(O)C(=O)Nc1ccc([N+](=O)[O-])c(C(F)(F)F)c1`, the AC50 was 0.052 µM (active). Regarding `N#Cc1ccc(N(CC(N)=O)CC(F)(F)F)cc1C(F)(F)F`, the molecule was classed as inactive.

Take `Nn1cnnc1`: the call was inactive. Consider `CC#Cc1cc(C)nc(Nc2ccccc2)n1`, for which the molecule was classed as inactive. Same read-out and setting: in the case of `C=CC(N)=O` it was “inactive”; in that of `Cc1ccccc1CO[C@@H]1C[C@@]2(C(C)C)CC[C@]1(C)O2`, “inactive”. For `NS(=O)(=O)C(F)(F)C(F)(F)C(F)(F)C(F)(F)C(F)(F)C(F)(F)C(F)(F)C(F)(F)F`, the molecule was classed as inactive.

Consider `CCCCCCOC(=O)c1ccccc1C(=O)OCCCCCC`, for which the molecule was classed as inactive.

With `CCCN(CCC)N=O`, the molecule was called inactive. For the molecule `CN(C)CCO`, the outcome was inactive.

As for `COc1ccc(O)c(C(C)(C)C)c1`, the call was inactive. Regarding `Cc1ccc(O)c(C)c1`, the outcome was inactive.

As for `Cc1ccccc1[N+](=O)[O-]`, the outcome was inactive.

For `COS(=O)(=O)OC`, the molecule was classed as inactive. As for `O=C(O)C(F)(F)C(F)(F)C(F)(F)C(F)(F)C(F)(F)C(F)(F)C(F)(F)C(F)(F)F`, the AC50 is 76 µM (active). `CC(C)(c1ccccc1)c1ccc(O)cc1`: the outcome was inactive. As for `CCOP(=S)(OCC)SCSC(C)(C)C`, the molecule was classed as inactive. With `c1cc2ccc3cccc4ccc(c1)c2c34`, the result was inactive. Take `Cc1cc(-c2ccc(N)c(C)c2)ccc1N`: the call was inactive. Take `O=S(=O)(O)C(F)(F)C(F)(F)C(F)(F)C(F)(F)C(F)(F)C(F)(F)F`: the molecule was classed as inactive.

With `ClC(Cl)=C(c1ccc(Cl)cc1)c1ccc(Cl)cc1`, the molecule was classed as inactive. Still for that read-out and setting: the value for `O=C(O)C(F)(F)C(F)(F)C(F)(F)C(F)(F)C(F)(F)F` was “inactive”.

With `ClC1=C(Cl)[C@]2(Cl)[C@@H]3[C@H]4C[C@H]([C@@H]5O[C@H]45)[C@@H]3[C@@]1(Cl)C2(Cl)Cl`, the outcome was inactive.

As for `CCC(=O)O[C@H]1CC[C@H]2[C@@H]3CCC4=CC(=O)CC[C@]4(C)[C@H]3CC[C@]12C`, the call was inactive.

For the molecule `Clc1ccc(C(c2ccccc2Cl)C(Cl)(Cl)Cl)cc1` (stereo not given), the result was inactive.

For `CC(c1ccc(O)cc1)(c1ccc(O)cc1)c1ccc(O)cc1`, the outcome was inactive. With `C[C@]12CCC(=O)C=C1CC[C@@H]1[C@@H]2CC[C@]2(C)C(=O)CC[C@@H]12`, the result was inactive.

On to `c1ccc(-c2ccccc2)cc1`, for which the molecule was called inactive.

In the case of `Cc1cc2c3c(c1)C(c1ccccc1)=N[C@@H](NC(=O)c1ccncc1)C(=O)N3CC2`, the result was inactive. In the case of `Oc1c(Cl)c(Cl)c(Cl)c(Cl)c1Cl`, the AC50 was 34.5 µM (active).
